Screening data as filed in PubChem BioAssay.
This excerpt belongs to a sample that is enriched for hits.
Pf Dd2 growth = blocks in vitro growth of P. falciparum Dd2. P. falciparum Dd2 growth, SYBR Green, 72 h. Potency, µM (highest dose often 28.9 µM), for the others: at the highest dose activity, negative = inhibition, most hits filed as inhibitors. hit rate 4.3% among 120,000. AID 1347417; active = well fitted inhibition curve with a large enough effect;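 also: plate controls were DMSO vehicle for no effect and reference drug for full effect; nearly all actives have a fitted effect of over 65% in size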
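Readout: SYBR Green fluorescence, 485 nm excitation, 535 nm emission, after ~16 h lysis at 37C. Before that, Dd2-infected red cells (2.5% hematocrit) grew 72 h with compound, 29 uM top final concentration.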
* marks the source's active call; other numbers are inactive results; i = inactive; [ ] = another dose, or the depositor's remark. Potency is read from the fitted curve at half-maximal effect.

SMILES | Pf Dd2 growth
Cc1nccn1CC(=O)N1CCCC(c2[nH]ccc2C(N)=O)C1 (stereo not given) | -5%
Cc1ccc(C(=O)N2CCN(C3CCN(CCc4ccccc4)C3=O)CC2)cc1F (stereo not given) | 10µM*
COc1ccccc1OCC(=O)NCC(c1ccc(Cl)cc1)N1CCOCC1 (stereo not given) | -20%
COc1ccc(N2CCN(C3C(=O)c4ccccc4N3C(C)=O)CC2)cc1 (stereo not given) | 17%
CC(=O)N1CCN(C(=O)C[C@@H]2C[C@@H](C(C)C)[C@H](CC#N)C=C2C)CC1 | -10%[44.1 µM]
CCCN1CCCC2(CCN(S(=O)(=O)c3c(C)noc3C)C2)C1=O (stereo not given) | -4%
CCN(CC)c1ccc(NC(=O)CN2C(=O)c3cccnc3Oc3ccccc32)c(C)c1 | -29%
COC(=O)c1cn([C@H]2CN[C@H](C(=O)N3CCC(O)(CO)CC3)C2)nn1 | -1%
CCN(CC)c1ccc(C2Nc3ccccc3-c3cc(C)nn32)cc1 (stereo not given) | -26%
CC(C)CCNC[C@H]1O[C@H](Cc2cc(-c3ccc(F)cc3)on2)CC[C@@H]1O | 3.5µM*
CC(C)Cn1nc2n(c1=O)CCN(S(=O)(=O)c1ccc(C(C)(C)C)cc1)CC2 | 11µM*
COc1cccc(-c2cc(C3CCN(C(=O)Nc4ccccc4F)CC3)[nH]n2)c1 | -4%
O=C(NCc1nnc2n1C(C(=O)NCc1ccc(F)cc1)CC2)c1ccc(Cl)cc1Cl (stereo not given) | 10%
Cc1n[nH]c(C)c1S(=O)(=O)N(CC(=O)Nc1ccc(C(F)(F)F)cc1)c1ccc(C(C)C)cc1 | 0%
COc1ccccc1CCC(=O)N1CCC(Cc2nncn2C)CC1 | -8%
O=C(COc1ccc(Cl)cc1)Nc1cccc(-c2nnc3n2CCCC3)c1 | 3.2µM*
CCOC(=O)c1sc(NC(=O)C2c3ccccc3Oc3ccccc32)c(C#N)c1C | -18%
CCCCNC(=O)CCCN1C(=O)CCn2nc(-c3cccn3C)cc21 | 4%
Cn1ncc(N2CCC(C(=O)N3CCc4ccccc43)C2)cc1=O (stereo not given) | -4%
O=C(NCCn1cccc1-c1nc(-c2ccc3c(c2)OCO3)no1)c1ccc2c(c1)OCO2 | 13µM*
COc1ccc(NC(=O)Cn2c(-c3ccc(F)cc3)nc(C)c(CCO)c2=O)cc1Cl | -24%
COc1ccc(-c2ccnc3c(-c4ccc(F)cc4)c(C)nn23)cc1OC | 4%
CC(C)CN1C(=O)c2ccccc2C(C(=O)NC(C)C)C12CCCC2 (stereo not given) | -13%
O=C(c1ccncc1)N1CCCC2(COc3ccccc3[S+](=O)([O-])N2)C1 (stereo not given) | i
COc1ccc(-n2ncc(C(=O)NCCc3ccsc3)c2C2CCN(C(=O)OC(C)(C)C)CC2)cc1 | -27%
SMILES | Pf Dd2 growth
Cc1ccccc1Cn1c(CN2CCC(C(=O)NCCN(C)C)CC2)cc2ccccc21 | 1µM*
O=C(NCc1ccc(F)cc1)c1nc(-c2cccc(F)c2)c2cnccn12 | 2.5µM*
Cc1cccc(C)c1NC(=O)c1cc(S(=O)(=O)N2CCCc3ccccc32)ccc1F | -17%
O=C(Cc1c[nH]c2ncc(-c3cccc(Cl)c3)cc12)NCc1cccnc1 | 4.5µM*
Cc1cc(N2CCC3(CCCN(C)C3=O)C2)c2ccccc2n1 (stereo not given) | 27%
CCN1C(=O)C(CC(=O)NCc2cccs2)Sc2ncccc21 (stereo not given) | -1%
Cc1cc(C)c2c(c1)c(C)cc1nnc(SCC(=O)c3ccc(F)cc3)n12 | -1%
O=C1CCC(C(=O)N2CCc3c(n(CCOc4ccccc4)n(-c4ccccc4)c3=O)C2)N1 (stereo not given) | 2%
O=C(c1ccc(C(F)(F)F)cc1)N1CCCC2(CNc3ccccc3[S+](=O)([O-])N2)C1 (stereo not given) | -2%
Cc1noc(C)c1C1CCCN1C(=O)c1cccc(-n2cnnc2)c1 (stereo not given) | 1%
COc1ccc(C(=O)N[C@@H]2CCC[C@@H]2C(=O)N2CCCCC2)cc1 | 6%
O=C1CC2(CCN([S+](=O)([O-])c3ccccc3)CC2)Oc2ccccc2N1 | i
COc1ccccc1C(=O)N1CCC(N2CCC[S+]2(=O)[O-])CC1 | -1%
FC(F)(F)c1cccc2c(N3CCC4(CCCN4Cc4ncc[nH]4)CC3)ccnc12 | 10µM*
Cc1ccc(Cl)cc1NC(=O)N1C[C@@H](F)C[C@H]1C(=O)N1CCc2ccccc2C1 | -22%
Cc1ccccc1NC(=O)CN1C(=O)C(c2ccccc2)=NC12CCCCC2 | i
CO[C@H]1C(=O)N(C(C)C)[C@H]1C1CCN(C(=O)c2ccc(C)nc2)CC1 | 5%
CC(=O)N1CCN(C[C@@H]2C=C(C)[C@H](Cc3nnc(-c4ccccc4F)o3)C[C@H]2C(C)C)CC1 | 13µM*
Cc1ncc2n1C(=O)N(C1CCN(Cc3ccccn3)CC1)C2 | 5%[44.1 µM]
Cc1cc(C)c2c(c1)c(C)cc1nnc(SCc3ccccc3C#N)n12 | -12%
COc1ccc(N2CCN(C(=O)c3cc(NC(C)=O)cc4nc(C)ccc34)CC2)cc1 | i
COCC1CN(Cc2c[nH]c3ccccc23)CC12CCNCC2 (stereo not given) | 6%
CCc1nc2c(c(-c3ccc(Cl)cc3)n1)CN(C(=O)C1CC1)CC2 | -8%[44.1 µM]
CCc1ccccc1NC(=O)[C@H](Cc1ccccc1)N1Cc2ccccc2C1=O | -14%
C[C@@H]1C(=O)O[C@H]2[C@H]1CC[C@@]1(C)Cc3sc(NC(=O)Nc4ccc(Oc5ccccc5)cc4)nc3[C@@H](C)[C@H]21 | 11µM*
SMILES | Pf Dd2 growth
C[C@H]1CCCN1C(=O)c1nnc(COc2ccccc2F)n1-c1ccccc1 | i
CCN1C(=O)Cc2cc(C(=O)NCCC(C)C)ccc21 | i
CCCCOC(=O)c1ccc(NC(=O)c2cnc3ccc(C)cn3c2=O)cc1 | 46%
CCc1nc2c(c(-c3ccc(Cl)cc3)n1)CCN(Cc1ccc(C(F)(F)F)cc1)CC2 | i
CCN(CC)C(=O)C[C@@H]1CCNC[C@@H]1Cc1cc(-c2ccc(C(C)(C)C)cc2)on1 | 4.5µM*
CC(C)N1C[C@H](O)C[C@H]1c1nnc2n1CCN(C(=O)Cn1c(=O)oc3ccccc31)C2 | 17%
O=c1cc(-c2ccccc2)n2c(SCc3ccc(Cl)cc3)nnc2[nH]1 | 16%
O=C1Nc2c(c(=O)[nH]c(=O)n2-c2ccc(F)cc2)C1(NS(=O)(=O)c1ccc(Cl)cc1)C(F)(F)F (stereo not given) | 37%
COc1ccc(CN2CCCC(c3nn(-c4ccc(OC)cc4)c(=O)[nH]3)C2)cc1 (stereo not given) | i
Cc1cc(C)c(NC(=O)Cn2c(=O)n(CC3CCCO3)c(=O)c3ccccc32)c(C)c1 (stereo not given) | 35%
CCc1ocnc1C(=O)N1CCC2(CC1)CC(c1ccccc1)CN(C)C2 (stereo not given) | -20%
CN(Cc1cccnc1)c1nc2c(c(=O)[nH]1)CCN(Cc1ccc(Cl)c(F)c1)CC2 | 20%[5.79 µM]
O=C(Cn1c(=O)n(Cc2ccc(C(=O)NCc3ccccc3Cl)cc2)c(=O)c2ccccc21)Nc1ccc(F)cc1 | -26%
COc1ccc(OC)c(-c2cnc3[nH]cc(CC(=O)NCc4cccnc4)c3c2)c1 | i
CCc1ccc(-n2c(=O)c3c4c(sc3n(Cc3ccc(C)cc3)c2=O)CCC4)cc1 | i
COc1ccccc1NC(=O)c1cc2ccc3cccnc3c2[nH]1 | i
CC(C)(C)OC(=O)N1CCC(c2c(C(=O)NC3CCN(Cc4ccccc4)CC3)cnn2-c2cccc(F)c2)CC1 | -17%
O=C(c1cnccn1)N1CCC([C@@H]2CNC[C@H]2CO)CC1 | 8%
Cc1ccc(Cl)cc1NC(=O)C1CCN(c2nc3ccccc3n3cccc23)CC1 | 23%
COc1ccc(C(=O)N2CCN3C(=O)c4cc(-c5ccc(Cl)cc5)ccc4NC(=O)[C@@H]3C2)cc1 | 6.3µM*
Cc1ccccc1CSc1cn(CC(=O)N2CCCCCC2)c2ccccc12 | -26%
